Experimental data published in article PMC7862700, “An all-to-all approach to the identification of sequence-specific readers for epigenetic DNA modifications on cytosine”.

Tests used:
Experiment in all cases: DAPPL (digital affinity profiling via proximity ligation, sequencing); 10 mM Tris-HCl pH 7.5, 50 mM NaCl, 1 mM DTT, 4% glycerol, room temperature, 30 min; GST-TFs on glutathione beads, 16-mer random dsDNA library, 0.1% formaldehyde crosslink after washing; high values mean tight binding
FEV = target: T1, FEV (Homo sapiens, UniProt Q99581 1-238); conditions: protein: recombinant; tags: N-terminal GST; dsDNA, one strand shown
T1 sequence: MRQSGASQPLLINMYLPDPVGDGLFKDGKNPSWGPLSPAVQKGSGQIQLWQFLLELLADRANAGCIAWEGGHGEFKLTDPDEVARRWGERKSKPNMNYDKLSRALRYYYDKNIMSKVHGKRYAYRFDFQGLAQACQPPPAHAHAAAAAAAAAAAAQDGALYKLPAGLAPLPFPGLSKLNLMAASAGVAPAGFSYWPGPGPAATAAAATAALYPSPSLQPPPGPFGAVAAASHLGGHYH
Summary of the method: (§1)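 Binding signal is each hexamer's read frequency for a factor divided by its frequency in the tag-only sample. The factors were GST-fused human transcription factors from yeast, captured on glutathione beads, DNA-barcoded and pooled with that sample. Pools were incubated with 200 nmole of a random double-stranded 16-mer DNA library in Tris/NaCl/DTT/glycerol buffer at room temperature for 30 min, then washed, crosslinked with 0.1% formaldehyde, proximity-ligated with BsaI/T4 ligase (1 h, 37 °C), PCR-amplified and sequenced on an Illumina NextSeq500.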

ETV5 = ETV5 (Homo sapiens, UniProt P41161 1-510); conditions: protein: recombinant; tags: N-terminal GST; dsDNA, one strand shown
Sequence of ETV5 (P41161 whole entry): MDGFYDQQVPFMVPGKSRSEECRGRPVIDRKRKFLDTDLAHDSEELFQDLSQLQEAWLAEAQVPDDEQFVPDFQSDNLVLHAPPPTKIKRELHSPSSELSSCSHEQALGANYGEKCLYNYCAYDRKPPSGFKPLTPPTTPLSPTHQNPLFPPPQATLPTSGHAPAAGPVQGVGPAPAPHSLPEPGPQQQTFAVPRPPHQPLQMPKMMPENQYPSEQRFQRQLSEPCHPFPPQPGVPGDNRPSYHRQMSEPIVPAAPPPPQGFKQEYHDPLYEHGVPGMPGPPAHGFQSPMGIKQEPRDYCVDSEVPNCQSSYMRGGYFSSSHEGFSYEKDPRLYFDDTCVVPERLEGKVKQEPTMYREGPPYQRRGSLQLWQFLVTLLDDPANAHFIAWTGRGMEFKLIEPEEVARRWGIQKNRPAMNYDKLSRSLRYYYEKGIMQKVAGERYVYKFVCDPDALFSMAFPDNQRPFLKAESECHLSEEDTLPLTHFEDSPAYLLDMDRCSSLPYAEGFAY
Summary of the method: as §1

HSF1 = HSF1 (Homo sapiens, UniProt Q00613 1-529); conditions: protein: recombinant; tags: N-terminal GST; chain copies: 3; dsDNA, one strand shown
Sequence of HSF1 (Q00613 whole entry): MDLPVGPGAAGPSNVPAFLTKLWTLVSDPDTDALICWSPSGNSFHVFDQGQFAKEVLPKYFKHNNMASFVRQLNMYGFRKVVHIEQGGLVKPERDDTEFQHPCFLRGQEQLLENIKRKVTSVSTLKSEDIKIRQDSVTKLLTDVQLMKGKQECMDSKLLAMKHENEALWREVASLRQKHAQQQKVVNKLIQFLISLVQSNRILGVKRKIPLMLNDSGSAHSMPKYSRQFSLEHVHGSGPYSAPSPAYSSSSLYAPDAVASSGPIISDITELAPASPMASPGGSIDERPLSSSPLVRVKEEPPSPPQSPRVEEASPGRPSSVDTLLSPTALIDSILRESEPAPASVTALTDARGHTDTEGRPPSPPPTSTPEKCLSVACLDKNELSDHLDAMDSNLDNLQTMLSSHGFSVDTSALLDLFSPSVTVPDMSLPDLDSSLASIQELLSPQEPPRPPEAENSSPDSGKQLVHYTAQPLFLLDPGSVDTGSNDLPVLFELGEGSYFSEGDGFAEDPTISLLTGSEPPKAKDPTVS
Summary of the method: as §1

SPIC = target: T2, SPIC (Homo sapiens, UniProt Q8N5J4 1-248); conditions: protein: recombinant; tags: N-terminal GST; dsDNA, one strand shown
T2 sequence: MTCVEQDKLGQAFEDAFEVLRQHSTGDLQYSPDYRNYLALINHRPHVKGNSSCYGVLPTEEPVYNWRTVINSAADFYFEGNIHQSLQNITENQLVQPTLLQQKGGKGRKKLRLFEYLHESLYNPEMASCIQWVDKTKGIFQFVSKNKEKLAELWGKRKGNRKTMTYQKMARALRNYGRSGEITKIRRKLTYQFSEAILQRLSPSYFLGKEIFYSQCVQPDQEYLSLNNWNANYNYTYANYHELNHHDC
Summary of the method: as §1

ELF4 = ELF4 (Homo sapiens, UniProt Q99607 1-663); conditions: protein: recombinant; tags: N-terminal GST; dsDNA, one strand shown
Sequence of ELF4 (Q99607 whole entry): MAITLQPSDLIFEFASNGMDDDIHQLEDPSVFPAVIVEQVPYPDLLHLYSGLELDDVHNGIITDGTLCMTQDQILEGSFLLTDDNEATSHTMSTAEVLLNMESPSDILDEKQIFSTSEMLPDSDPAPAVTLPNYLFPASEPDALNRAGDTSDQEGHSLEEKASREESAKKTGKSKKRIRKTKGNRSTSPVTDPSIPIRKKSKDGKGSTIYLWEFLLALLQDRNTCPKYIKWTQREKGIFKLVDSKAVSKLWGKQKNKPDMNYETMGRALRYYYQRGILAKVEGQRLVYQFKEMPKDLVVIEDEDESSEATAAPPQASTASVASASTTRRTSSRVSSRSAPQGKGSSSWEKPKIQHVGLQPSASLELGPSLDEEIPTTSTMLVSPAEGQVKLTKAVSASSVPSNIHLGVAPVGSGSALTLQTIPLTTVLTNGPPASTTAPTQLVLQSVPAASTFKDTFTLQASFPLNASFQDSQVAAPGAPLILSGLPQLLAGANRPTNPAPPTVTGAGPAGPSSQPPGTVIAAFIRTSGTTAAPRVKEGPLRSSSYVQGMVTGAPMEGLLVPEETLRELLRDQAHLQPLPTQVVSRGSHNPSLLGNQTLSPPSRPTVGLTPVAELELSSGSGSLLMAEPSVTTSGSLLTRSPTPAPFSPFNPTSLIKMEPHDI
Summary of the method: as §1

ETV2 = target: T3, ETV2 (Homo sapiens, UniProt O00321 1-342); conditions: protein: recombinant; tags: N-terminal GST; dsDNA, one strand shown
T3 sequence: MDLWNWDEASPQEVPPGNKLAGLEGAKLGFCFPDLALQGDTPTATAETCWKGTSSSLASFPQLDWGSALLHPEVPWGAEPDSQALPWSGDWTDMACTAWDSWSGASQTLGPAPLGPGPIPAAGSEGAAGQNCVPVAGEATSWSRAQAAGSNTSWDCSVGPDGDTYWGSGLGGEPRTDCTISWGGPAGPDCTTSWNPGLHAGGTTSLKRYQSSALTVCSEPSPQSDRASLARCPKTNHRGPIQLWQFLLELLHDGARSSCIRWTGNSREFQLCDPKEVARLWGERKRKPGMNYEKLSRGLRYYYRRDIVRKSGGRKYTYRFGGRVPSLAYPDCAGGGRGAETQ
Summary of the method: as §1

ELF3 = target: T4, ELF3 (Homo sapiens, UniProt P78545 1-371); conditions: protein: recombinant; tags: N-terminal GST; dsDNA, one strand shown
T4 sequence: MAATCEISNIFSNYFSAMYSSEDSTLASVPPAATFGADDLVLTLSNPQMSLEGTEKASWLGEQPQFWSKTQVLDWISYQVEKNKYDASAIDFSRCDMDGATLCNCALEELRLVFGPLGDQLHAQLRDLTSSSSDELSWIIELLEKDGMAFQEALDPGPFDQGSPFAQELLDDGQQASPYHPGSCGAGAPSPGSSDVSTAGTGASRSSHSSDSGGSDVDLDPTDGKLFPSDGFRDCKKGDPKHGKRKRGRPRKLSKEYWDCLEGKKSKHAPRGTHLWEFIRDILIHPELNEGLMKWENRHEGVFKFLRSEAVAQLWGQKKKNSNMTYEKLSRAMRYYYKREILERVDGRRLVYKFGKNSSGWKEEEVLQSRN
Summary of the method: as §1

ETV1 = ETV1 (Homo sapiens, UniProt P50549 1-477); conditions: protein: recombinant; tags: N-terminal GST; dsDNA, one strand shown
Sequence of ETV1 (P50549 whole entry): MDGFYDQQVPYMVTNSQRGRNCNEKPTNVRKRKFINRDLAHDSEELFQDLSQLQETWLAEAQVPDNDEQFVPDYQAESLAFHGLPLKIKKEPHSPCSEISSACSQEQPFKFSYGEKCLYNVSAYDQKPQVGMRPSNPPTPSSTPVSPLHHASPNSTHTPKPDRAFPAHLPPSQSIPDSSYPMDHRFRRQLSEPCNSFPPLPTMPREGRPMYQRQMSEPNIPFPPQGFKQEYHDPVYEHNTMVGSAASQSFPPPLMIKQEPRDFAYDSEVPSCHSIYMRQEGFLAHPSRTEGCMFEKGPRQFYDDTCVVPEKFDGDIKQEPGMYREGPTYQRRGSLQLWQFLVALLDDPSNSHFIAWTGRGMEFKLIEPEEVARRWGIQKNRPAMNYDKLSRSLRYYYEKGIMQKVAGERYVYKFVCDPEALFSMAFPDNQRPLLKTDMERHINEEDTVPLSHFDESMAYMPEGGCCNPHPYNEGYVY
Summary of the method: as §1

ERF = target: T5, ERF (Homo sapiens, UniProt P50548 1-548); conditions: protein: recombinant; tags: N-terminal GST; dsDNA, one strand shown
T5 sequence: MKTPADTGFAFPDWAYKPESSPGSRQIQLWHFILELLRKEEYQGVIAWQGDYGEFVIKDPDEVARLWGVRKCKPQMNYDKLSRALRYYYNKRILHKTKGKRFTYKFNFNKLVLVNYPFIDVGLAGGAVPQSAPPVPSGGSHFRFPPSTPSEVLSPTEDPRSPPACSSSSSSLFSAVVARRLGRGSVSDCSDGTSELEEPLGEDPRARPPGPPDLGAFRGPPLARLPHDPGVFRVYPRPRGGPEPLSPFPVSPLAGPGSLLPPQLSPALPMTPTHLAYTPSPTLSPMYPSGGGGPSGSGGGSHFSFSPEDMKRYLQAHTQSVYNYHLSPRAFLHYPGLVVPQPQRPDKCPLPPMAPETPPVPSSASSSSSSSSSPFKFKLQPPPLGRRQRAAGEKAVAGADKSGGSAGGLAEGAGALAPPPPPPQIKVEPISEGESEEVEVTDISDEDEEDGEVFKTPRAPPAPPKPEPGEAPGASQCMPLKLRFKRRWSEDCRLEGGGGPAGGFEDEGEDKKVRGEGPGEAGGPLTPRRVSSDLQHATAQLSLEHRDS
Summary of the method: as §1

ETV3L = target: T6, ETV3L (Homo sapiens, UniProt Q6ZN32 1-361); conditions: protein: recombinant; tags: N-terminal GST; dsDNA, one strand shown
T6 sequence: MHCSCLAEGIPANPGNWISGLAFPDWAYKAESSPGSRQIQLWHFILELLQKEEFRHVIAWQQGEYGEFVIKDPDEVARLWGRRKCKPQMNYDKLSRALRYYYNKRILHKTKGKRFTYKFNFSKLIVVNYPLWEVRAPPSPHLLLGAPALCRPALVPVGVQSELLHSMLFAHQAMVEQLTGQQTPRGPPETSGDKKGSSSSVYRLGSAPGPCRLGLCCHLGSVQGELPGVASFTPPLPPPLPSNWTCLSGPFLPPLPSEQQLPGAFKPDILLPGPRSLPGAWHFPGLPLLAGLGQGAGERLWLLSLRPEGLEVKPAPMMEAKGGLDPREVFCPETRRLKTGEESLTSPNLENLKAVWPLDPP
Summary of the method: as §1

ETS2 = target: T7, ETS2 (Homo sapiens, UniProt P15036 1-469); conditions: protein: recombinant; tags: N-terminal GST; dsDNA, one strand shown
T7 sequence: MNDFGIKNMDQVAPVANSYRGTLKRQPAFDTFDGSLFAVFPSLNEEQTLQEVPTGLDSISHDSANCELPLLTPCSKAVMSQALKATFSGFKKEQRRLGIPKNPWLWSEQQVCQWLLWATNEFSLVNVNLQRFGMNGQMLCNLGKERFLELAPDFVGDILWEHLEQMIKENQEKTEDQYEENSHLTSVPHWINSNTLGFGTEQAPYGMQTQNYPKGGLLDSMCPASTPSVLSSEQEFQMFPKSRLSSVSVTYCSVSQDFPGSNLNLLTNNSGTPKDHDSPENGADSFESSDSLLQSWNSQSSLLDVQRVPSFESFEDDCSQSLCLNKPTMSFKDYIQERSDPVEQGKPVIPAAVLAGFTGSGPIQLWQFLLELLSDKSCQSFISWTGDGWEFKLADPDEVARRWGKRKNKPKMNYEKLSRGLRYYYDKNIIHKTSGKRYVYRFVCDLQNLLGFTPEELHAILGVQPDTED
Summary of the method: as §1

SPDEF = target: T8, SPDEF (Homo sapiens, UniProt O95238 1-335); conditions: protein: recombinant; tags: N-terminal GST; dsDNA, one strand shown
T8 sequence: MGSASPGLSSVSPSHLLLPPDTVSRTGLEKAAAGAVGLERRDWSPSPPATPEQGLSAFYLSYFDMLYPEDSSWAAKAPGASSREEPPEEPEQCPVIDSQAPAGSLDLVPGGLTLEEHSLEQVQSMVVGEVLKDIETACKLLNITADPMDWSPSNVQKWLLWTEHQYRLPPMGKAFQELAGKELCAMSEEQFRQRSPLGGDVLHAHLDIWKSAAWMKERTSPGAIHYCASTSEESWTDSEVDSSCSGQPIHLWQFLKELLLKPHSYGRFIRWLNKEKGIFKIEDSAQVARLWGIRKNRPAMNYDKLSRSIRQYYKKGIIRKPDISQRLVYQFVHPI
Summary of the method: as §1

ETV7 = target: T9, ETV7 (Homo sapiens, UniProt Q9Y603 1-341); conditions: protein: recombinant; tags: N-terminal GST; dsDNA, one strand shown
T9 sequence: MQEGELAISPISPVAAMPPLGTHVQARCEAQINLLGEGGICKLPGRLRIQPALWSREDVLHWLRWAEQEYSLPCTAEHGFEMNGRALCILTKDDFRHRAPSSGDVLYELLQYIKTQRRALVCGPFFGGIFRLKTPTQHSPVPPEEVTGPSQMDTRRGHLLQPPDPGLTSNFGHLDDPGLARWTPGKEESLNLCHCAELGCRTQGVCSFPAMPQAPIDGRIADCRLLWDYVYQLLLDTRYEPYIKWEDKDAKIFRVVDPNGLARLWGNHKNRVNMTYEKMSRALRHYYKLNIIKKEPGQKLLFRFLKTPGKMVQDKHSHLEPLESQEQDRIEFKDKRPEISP
Summary of the method: as §1

ELF5 = target: T10, ELF5 (Homo sapiens, UniProt Q9UKW6-2 1-255); conditions: protein: recombinant; tags: N-terminal GST; dsDNA, one strand shown
T10 sequence: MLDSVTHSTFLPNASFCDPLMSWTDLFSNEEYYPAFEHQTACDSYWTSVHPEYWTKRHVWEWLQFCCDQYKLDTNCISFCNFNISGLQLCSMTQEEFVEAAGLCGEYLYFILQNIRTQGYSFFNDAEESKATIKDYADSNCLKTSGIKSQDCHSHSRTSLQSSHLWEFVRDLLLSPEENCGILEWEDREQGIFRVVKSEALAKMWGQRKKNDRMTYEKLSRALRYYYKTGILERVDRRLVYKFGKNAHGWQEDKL
Summary of the method: as §1

ETV3 = target: T11, ETV3 (Homo sapiens, UniProt P41162-2 1-143); conditions: protein: recombinant; tags: N-terminal GST; dsDNA, one strand shown
T11 sequence: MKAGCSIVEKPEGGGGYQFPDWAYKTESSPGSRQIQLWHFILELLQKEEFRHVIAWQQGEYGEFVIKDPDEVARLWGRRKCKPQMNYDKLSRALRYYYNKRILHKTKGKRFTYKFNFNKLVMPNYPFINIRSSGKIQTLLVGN
Summary of the method: as §1

ETV6 = ETV6 (Homo sapiens, UniProt P41212 1-452); conditions: protein: recombinant; tags: N-terminal GST; dsDNA, one strand shown
Sequence of ETV6 (P41212 whole entry): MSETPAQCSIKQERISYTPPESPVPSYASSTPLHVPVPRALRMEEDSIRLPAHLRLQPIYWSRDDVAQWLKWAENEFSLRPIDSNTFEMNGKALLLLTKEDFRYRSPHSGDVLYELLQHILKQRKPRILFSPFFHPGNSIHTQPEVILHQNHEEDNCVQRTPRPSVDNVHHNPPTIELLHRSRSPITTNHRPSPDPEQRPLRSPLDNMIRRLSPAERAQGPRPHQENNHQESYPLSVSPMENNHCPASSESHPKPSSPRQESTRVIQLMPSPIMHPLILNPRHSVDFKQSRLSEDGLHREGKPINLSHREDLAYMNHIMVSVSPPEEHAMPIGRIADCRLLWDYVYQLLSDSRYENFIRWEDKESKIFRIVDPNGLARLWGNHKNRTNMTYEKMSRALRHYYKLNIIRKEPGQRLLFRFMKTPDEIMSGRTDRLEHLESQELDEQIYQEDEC
Summary of the method: as §1

Row | Sequence | binding signal (FEV) | binding signal (ETV5) | binding signal (HSF1) | binding signal (SPIC) | binding signal (ELF4) | binding signal (ETV2) | binding signal (ELF3) | binding signal (ETV1) | binding signal (ERF) | binding signal (ETV3L) | binding signal (ETS2) | binding signal (SPDEF) | binding signal (ETV7) | binding signal (ELF5) | binding signal (ETV3) | binding signal (ETV6)
1 | GTTTTC | 1.21 fold enrichment (6-mer frequency, TF over GST control) | 1.24 fold enrichment (6-mer frequency, TF over GST control) | 1.13 fold enrichment (6-mer frequency, TF over GST control) | 1.1 fold enrichment (6-mer frequency, TF over GST control) | 1.2 fold enrichment (6-mer frequency, TF over GST control) | 1.25 fold enrichment (6-mer frequency, TF over GST control) | 1.32 fold enrichment (6-mer frequency, TF over GST control) | 1.13 fold enrichment (6-mer frequency, TF over GST control) | 1.34 fold enrichment (6-mer frequency, TF over GST control) | 1.27 fold enrichment (6-mer frequency, TF over GST control) | 1.16 fold enrichment (6-mer frequency, TF over GST control) | 1.08 fold enrichment (6-mer frequency, TF over GST control) | 1.36 fold enrichment (6-mer frequency, TF over GST control) | 1.31 fold enrichment (6-mer frequency, TF over GST control) | 1.29 fold enrichment (6-mer frequency, TF over GST control) | 1.23 fold enrichment (6-mer frequency, TF over GST control)
2 | AAACGA | 1.09 fold enrichment (6-mer frequency, TF over GST control) | 1.1 fold enrichment (6-mer frequency, TF over GST control) | 1.09 fold enrichment (6-mer frequency, TF over GST control) | 1.02 fold enrichment (6-mer frequency, TF over GST control) | 1.08 fold enrichment (6-mer frequency, TF over GST control) | 1.1 fold enrichment (6-mer frequency, TF over GST control) | 1.11 fold enrichment (6-mer frequency, TF over GST control) | 1.03 fold enrichment (6-mer frequency, TF over GST control) | 1.17 fold enrichment (6-mer frequency, TF over GST control) | – | 1.15 fold enrichment (6-mer frequency, TF over GST control) | 1.03 fold enrichment (6-mer frequency, TF over GST control) | 1.05 fold enrichment (6-mer frequency, TF over GST control) | 1.09 fold enrichment (6-mer frequency, TF over GST control) | 1.07 fold enrichment (6-mer frequency, TF over GST control) | 1.12 fold enrichment (6-mer frequency, TF over GST control)
3 | CTCGTG | 1.05 fold enrichment (6-mer frequency, TF over GST control) | 1.03 fold enrichment (6-mer frequency, TF over GST control) | 1.18 fold enrichment (6-mer frequency, TF over GST control) | 1.03 fold enrichment (6-mer frequency, TF over GST control) | 1.21 fold enrichment (6-mer frequency, TF over GST control) | – | – | 1.18 fold enrichment (6-mer frequency, TF over GST control) | 1.12 fold enrichment (6-mer frequency, TF over GST control) | 1.01 fold enrichment (6-mer frequency, TF over GST control) | 1.13 fold enrichment (6-mer frequency, TF over GST control) | 1.07 fold enrichment (6-mer frequency, TF over GST control) | 1.12 fold enrichment (6-mer frequency, TF over GST control) | 1.11 fold enrichment (6-mer frequency, TF over GST control) | 1.08 fold enrichment (6-mer frequency, TF over GST control) | 1.02 fold enrichment (6-mer frequency, TF over GST control)
